From the supplement of paper PMC6805474

Experiments:
[1] = test system: Schistosoma mansoni schistosomula (LE); assay: XTT viability relative to DMSO control; higher = more viable (less active); settings: 72 h; 10 µM
Experimental: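 XTT/PMS was then added for a further 24 h (72 h total) and A450 was read. % viability = (sample - heat-killed control)/(DMSO control - heat-killed control) x 100, from duplicate wells in two independent experiments.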

[2] = test system: Schistosoma mansoni schistosomula (NMRI); assay: phenotypic severity score (0-4); higher = more antischistosomal effect, active = 2 or more; settings: 10 µM
[3] = test system: Schistosoma mansoni schistosomula (Liberian); assay: drug effect (1 - score/DMSO control score) (fraction); higher = more antischistosomal effect, active = 0.5 or more; extreme values may be limits of the assay; settings: 10 µM
Outline: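 Liberian-strain Schistosoma mansoni schistosomula, mechanically transformed from cercariae and pre-incubated at least 12 h, were exposed in duplicate (50 per well, flat-bottom 96-well plates) to 10 µM compound in Medium 199 with 5% FCS at 37 °C, 5% CO2, with 0.1% DMSO control wells. Wells were scored visually (10×) at 24, 48 and 72 h on a quarter-point scale from 3 (normal) to 0 (dead). Drug effect was derived from the mean test-well score relative to the mean DMSO-control score. Negative values were set to zero, and plates were valid only if control wells averaged at least 2.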
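Throughout, for phenotypic severity score (0-4): visual microscopic scoring of shape, motility and density changes versus 0.5% DMSO solvent controls, one point per descriptor, degeneracy or death scored 4, mean of duplicate wells.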

COC(=O)c1c(NC(=O)c2cc3ccccc3oc2=O)sc2c1CCN(Cc1ccccc1)C2
XTT viability [1]: 76.3% | phenotypic severity score ([2]; 24 h): 0 (inactive) | phenotypic severity score ([2]; 48 h): 3 (active) | phenotypic severity score ([2]; 72 h): 2 (active) | drug effect ([3]; 24 h): 0.4 (inactive) | drug effect ([3]; 48 h): 0.222 (inactive) | drug effect ([3]; 72 h): 0.556 (active)

COc1ccc(-c2nnc3ccc(-c4cccc(C(C)C)c4)cn23)cc1OC
XTT viability [1]: 14.7% | phenotypic severity score ([2]; 24 h): 0 (inactive) | phenotypic severity score ([2]; 48 h): 2 (active) | phenotypic severity score ([2]; 72 h): 0 (inactive) | drug effect ([3]; 24 h): 0.1 (inactive) | drug effect ([3]; 48 h): 0.167 (inactive) | drug effect ([3]; 72 h): 0.278 (inactive)

Cc1nc(-c2ccccn2)nc(N2CCC(Cc3ccccc3)C2)c1Cl (stereo not given)
XTT viability [1]: -3.46% | phenotypic severity score ([2]; 24 h): 0 (inactive) | phenotypic severity score ([2]; 48 h): 0 (inactive) | phenotypic severity score ([2]; 72 h): 0 (inactive) | drug effect ([3]; 24 h): 0.15 (inactive) | drug effect ([3]; 48 h): 0.1 (inactive) | drug effect ([3]; 72 h): 0.333 (inactive)

CC(C)NCC(=O)Nc1cccc(C(=O)Nc2cccc(C(F)(F)F)c2)c1
XTT viability [1]: 86.7% | phenotypic severity score ([2]; 24 h): 0 (inactive) | phenotypic severity score ([2]; 48 h): 0 (inactive) | phenotypic severity score ([2]; 72 h): 0 (inactive) | drug effect ([3]; 24 h): 0.2 (inactive) | drug effect ([3]; 48 h): 0.167 (inactive) | drug effect ([3]; 72 h): 0.375 (inactive)

FC(F)(F)c1ccc(N(c2cccnc2)C2CCN(c3ccc(C(F)(F)F)cn3)CC2)cc1
XTT viability [1]: 77.5% | phenotypic severity score ([2]; 24 h): 0 (inactive) | phenotypic severity score ([2]; 48 h): 0 (inactive) | phenotypic severity score ([2]; 72 h): 1 (inactive) | drug effect ([3]; 24 h): 0.2 (inactive) | drug effect ([3]; 48 h): 0.222 (inactive) | drug effect ([3]; 72 h): 0.312 (inactive)

CCCS(=O)(=O)N1CCC(CO)(Cc2ccccc2C(F)(F)F)CC1
XTT viability [1]: 95.7% | phenotypic severity score ([2]; 24 h): 2 (active) | phenotypic severity score ([2]; 48 h): 4 (active) | phenotypic severity score ([2]; 72 h): 4 (active) | drug effect ([3]; 24 h): 0.243 (inactive) | drug effect ([3]; 48 h): 0.278 (inactive) | drug effect ([3]; 72 h): 0.75 (active)

CC1=NN(c2nc3ccccc3s2)C(=O)C1Cc1cccc2ccccc12 (stereo not given)
XTT viability [1]: 61.8% | phenotypic severity score ([2]; 24 h): 0 (inactive) | phenotypic severity score ([2]; 48 h): 0 (inactive) | phenotypic severity score ([2]; 72 h): 0 (inactive) | drug effect ([3]; 24 h): 0.0909 (inactive) | drug effect ([3]; 48 h): 0.1 (inactive) | drug effect ([3]; 72 h): 0.127 (inactive)

CCCCN(CCCC)c1c(C#N)cc(S(=O)(=O)Nc2ccccc2)cc1C#N
XTT viability [1]: 40.5% | phenotypic severity score ([2]; 24 h): 0 (inactive) | phenotypic severity score ([2]; 48 h): 0 (inactive) | phenotypic severity score ([2]; 72 h): 0 (inactive) | drug effect ([3]; 24 h): 0.15 (inactive) | drug effect ([3]; 48 h): 0.135 (inactive) | drug effect ([3]; 72 h): 0.273 (inactive)

O=C(C(Cc1c[nH]c2ccccc12)NS(=O)(=O)c1ccc(Cl)cc1)N1CCCCC1 (stereo not given)
XTT viability [1]: 96.4% | phenotypic severity score ([2]; 24 h): 0 (inactive) | phenotypic severity score ([2]; 48 h): 0 (inactive) | phenotypic severity score ([2]; 72 h): 0 (inactive) | drug effect ([3]; 24 h): 0.05 (inactive) | drug effect ([3]; 48 h): 0.0811 (inactive) | drug effect ([3]; 72 h): 0.111 (inactive)

COc1ccc(-c2cnc3cnc(-c4cccc(OC(C)C)c4)cn23)cc1
XTT viability [1]: 39% | phenotypic severity score ([2]; 24 h): 2 (active) | phenotypic severity score ([2]; 48 h): 4 (active) | phenotypic severity score ([2]; 72 h): 4 (active) | drug effect ([3]; 24 h): 0.0455 (inactive) | drug effect ([3]; 48 h): < 0 (inactive) | drug effect ([3]; 72 h): 0.105 (inactive)
